# Hits are enriched below; roughly 19% of the tested compounds scored in any of these assays.
# TDP1 cell noCPT: qHTS for Inhibitors of human tyrosyl-DNA phosphodiesterase 1 (TDP1): qHTS in cells in absence of CPT | DT40 Tdp1-/- hTDP1 cells, no CPT, ATP luminescence, 48 h | Potency, µM (highest dose often 46.2 µM), inactives show at the top dose activity change, negative = growth inhibition, actives largely listed as inhibitors | 15% of 420,000 active; note: potency is the fitted concentration of half-maximal effect; nearly all actives have a fitted effect of over 55% in size
#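 Chicken DT40 Tdp1-/- cells complemented with human TDP1, screened without camptothecin (DMSO vehicle only), 400 cells/well. Compounds pin-transferred, cells incubated at 37 °C for at least 48 hr. Growth read as ATP-dependent luminescence (CellTiter-Glo, 30 min at RT).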
# IL1B secr inh: inflammasome signaling inhibition, IL-1 beta readout. AID 743279. THP-1 LPS/ATP IL-1B secretion, AlphaLISA, 16 h; stronger effect = lower value. activity change, % at 57.5 µM. 4.7% of 360,000 active; in the data active = activity change below about -50%; inconclusive = mostly about -30% to -49%
#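 THP-1 cells pretreated 1 hr with compounds (up to 57.5 uM final), then stimulated with LPS (250 ng/mL final) plus ATP (1.25 mM final); secreted IL-1B measured by AlphaLISA after 16 hr, decreased signal indicating inhibition.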
# HT1080-NT tox: kills 2HG-producing HT-1080-NT fibrosarcoma cells; Potency, µM (series often up to 46.1 µM), without a hit: at the top dose activity, negative = less viability, usual class: cytotoxic; HT-1080-NT fibrosarcoma viability, CellTiter-Glo ATP luminescence, 48 h; 1.6% of 360,000 active;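 note: NT is the 2HG producing partner of a matched IDH1 knockdown line; potency is the fitted concentration of half-maximal effect; 0% = DMSO-treated cells and -100% = media-only wells without cells; nearly all actives have a fitted effect of over 55% in size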
#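 Fibrosarcoma NT cells, 750 per well in 5% FBS RPMI, were exposed to compound for 48 hours. Viability: CellTiter-Glo luminescence.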
# DT40 TDP1 CPT: DT40-hTDP1 cell growth loss with CPT. chicken DT40 Tdp1-/-;hTDP1 cells + 20 nM CPT, ATP luminescence, 48 h. Potency, µM (top dose mostly 46.2 µM), inactives show top-dose activity change, negative = growth inhibition, actives largely listed as inhibitors. 12% of 420,000 active. AID 686979; note: potency is the fitted concentration of half-maximal effect; nearly all actives have a fitted effect of over 55% in size
#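 Chicken DT40 Tdp1-/- cells stably complemented with human TDP1 were seeded at 400 cells/well in medium containing 20 nM camptothecin, exposed to pin-transferred compounds, and grown at 37 °C for at least 48 hr. Viability was read as ATP luminescence.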
# HT1080 IDH1KD tx: HT-1080 IDH1 knockdown cell toxicity (counter line) | Potency, µM (doses to about 46.1 µM), inactives show top-dose activity, negative = toxicity, usual class: cytotoxic | HT-1080 IDH1 knockdown viability, ATP luminescence, 48 h | 2% of 360,000 active | AID 686971;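 note: potency is the fitted concentration of half-maximal effect; 0% = DMSO wells and -100% = cell-free medium wells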
#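 Knockdown cells (IDH1KD HT-1080) received compounds 2 h after plating at 750 cells/well and were kept 48 h at 37 °C in 5% FBS RPMI. A CellTiter-Glo luminescence read gave % activity for curve fitting.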
# The depositor's hits bear a star; i = inactive; ? = inconclusive; nt = no result shown. Unless noted, calls come from the whole dose curve; as a rule, active = well fitted curve in the direction sought with a large enough effect; inconclusive = small, poorly fitted or top-dose-only effect, or another doubt; inactive = no such curve, though single readings can be large; an effect the other way counts as inactive or inconclusive. Unless noted, % is set by controls: 0 for no effect and ±100 for the full control effect.
SMILES,TDP1 cell noCPT,IL1B secr inh,HT1080-NT tox,DT40 TDP1 CPT,HT1080 IDH1KD tx
COc1ccc(CCNC(=O)[C@H](CC(C)C)NC(=O)N2CCn3c2nc2ccccc23)cc1OC,?,-66*,-2%,-64%,1%
C[C@@H](NC(=O)c1nc[nH]c1C(=O)N[C@@H](Cc1ccccc1)C(=O)OCc1ccccc1)c1ccccc1,18µM*,46,-10%,?,0%
COCCSc1ccccc1C(=O)Nc1nncs1,-3%,8,7%,-2%,8%
O=CNc1c(Br)cc2c(c1Br)Cc1cc(Br)ccc1-2,-10%,10,2%,-17%,0%
Cc1ccc(S(=O)(=O)NNC(=O)c2ccccc2O)cc1,-17%,19,-3%,-27%,-2%
O=C(NN1C(=O)c2ccccc2NC1c1ccco1)c1ccc([N+](=O)[O-])cc1 (stereo not drawn),?,-9,-1%,-16%,2%
Nc1nc2ccc(Cl)cc2cc1C(=O)NCCc1ccc(O)cc1,18µM*,-7,-15%,?,?
O=C(CN1CCN(c2ccc(C(F)(F)F)cn2)CC1)Nc1ccc2c(c1)OCO2,?,8,17%,-26%,18%
O=C1c2cccc3cccc(c23)C(=O)N1CCN1CCN(CC(O)COc2ccccc2)CC1 (stereo not drawn),-29%,2,1%,-14%,3%
O=C(NNC(=O)c1ccccc1O)c1ccc(S(=O)(=O)Nc2ccccc2)cc1,16µM*,45,-14%,?,-19%
Cc1ccc(Cc2c(-c3ccccc3)nc3c(C)cc(Br)cn23)cc1,10µM*,28,11%,?,6%
O=C(Nc1ccc(F)cc1F)c1cc(CN2CCOCC2)on1,7%,nt,nt,8%,nt
CC(=O)C[C@@H](O)CC(=O)[C@H]1OC(=O)[C@H](C)CCCCc2ccccc21,1%,24,12%,-1%,8%
CC(C)[C@H](CN1CCC[C@H]1CN1C(N)=NC[C@H]1C(C)C)N1C[C@@H](Cc2ccccc2)N(CCCC2CCCC2)C1=N,?,-60*,0%,?,1%
COc1ccc(OC)c(N(CC(=O)NC2CCCC2)S(=O)(=O)c2ccc(OC)c(OC)c2)c1,15µM*,20,6%,15µM*,4%
Cc1ccc(S(=O)(=O)N2CCCC(C(=O)NCCc3ccccc3)C2)cc1 (stereo not drawn),-25%,35,-8%,-28%,20%
O=C(Cn1cnc2c(nnn2Cc2ccccc2)c1=O)N1CCN(c2ccccc2)CC1,23µM*,-18,4%,?,1%
N#Cc1c(-c2cccs2)cc(-c2ccccn2)nc1N,5.8µM*,-11,?,5.8µM*,?
CCNC(=S)Nc1ccc(Oc2ccccc2)cc1,18µM*,-2,-10%,?,-11%
CC1(C)C(=O)OC(c2cc(Br)ccc2O)C(C)(C)C1=O (stereo not drawn),21µM*,-15,?,?,-26%
COc1cccc(-c2cc3nc(NCc4ccc(C)cc4C)n(C)c(=O)c3s2)c1,?,56,8%,?,-2%
C/C(CCc1ccc2c(c1)OCO2)=N\NC(=S)NC(C)C,16µM*,-10,-4%,18µM*,1%
CCOC(=O)c1ccc(OCCOc2ccccc2C)cc1,-20%,28,11%,-7%,3%
COc1ccc(Cl)cc1NC(=O)CN1C(=O)NC2(CCCC2)C1=O,-16%,-10,-2%,-12%,-5%
CC1(C)CC(=O)C(C(=O)c2ccccc2)C(=O)C1,-2%,12,8%,0%,20%
SMILES,TDP1 cell noCPT,IL1B secr inh,HT1080-NT tox,DT40 TDP1 CPT,HT1080 IDH1KD tx
Cc1ccc(NC(=O)Nc2ccc3c(c2)OCO3)c(OC(F)F)c1,-14%,i,-10%,-1%,-3%
CCOC(=O)N1CCC(NC(=O)c2ccc3c(c2)N(Cc2ccc(Cl)cc2)C(=O)c2ccccc2S3(=O)=O)CC1,23µM*,nt,nt,?,nt
COc1ccc(C2CC(=O)c3c([nH]c(C(=O)OC4CCC(C)CC4)c3C)C2)cc1OC (stereo not drawn),-14%,nt,nt,?,nt
S=C(Nc1ccc(Oc2ccc(NC(=S)NC3CCCCC3)cc2)cc1)NC1CCCCC1,?,-2,6%,?,-16%
Cc1ccc(C(=O)Nc2cc3c(cc2C)n(C)c(=O)c(=O)n3C)cc1,0%,nt,nt,3%,nt
Oc1ccc(-c2csc(Nc3ncccn3)n2)c(O)c1,-14%,-21,?,-14%,?
COc1cc2c(cc1OC)C(c1ccc(C)cc1)NC(=O)C2 (stereo not drawn),1%,-61*,-16%,-11%,2%
Oc1ccc[n+](CCCCC[n+]2cccc(O)c2)c1,-4%,-9,0%,-10%,-1%
Cc1nc2cc(NCc3cc([N+](=O)[O-])ccc3O)ccc2n1Cc1ccccc1,?,16,-1%,-29%,1%
Cc1ccc(-c2nnc(NCc3nc4ccccc4[nH]3)c3ccccc23)cc1S(=O)(=O)N1CCCCC1,16µM*,-3,-4%,21µM*,4%
Cc1ccc(C)c(-c2nnc(NC(=O)Cc3ccc(F)cc3)o2)c1,10µM*,-11,0%,12µM*,1%
O=C(NC(=S)Nc1ccc2ncccc2c1)c1ccccc1,?,-8,0%,2%,-13%
O=C(O)c1cc([N+](=O)[O-])c(Sc2nc3ccccc3[nH]2)c([N+](=O)[O-])c1,-15%,-7,-13%,-18%,3%
Cc1cccc(NC(=S)N(CCN(C)C)Cc2cc3cccc(C)c3[nH]c2=O)c1,6.5µM*,?,-14%,?,-9%
CN(C)S(=O)(=O)c1cccc(C(=O)OCC(=O)Nc2sccc2C(N)=O)c1,21µM*,-17,-20%,15µM*,-8%
Cc1ccc(C#CC[N+](C)(C)CC#Cc2ccccc2)cc1,1.8µM*,-77*,?,2.1µM*,?
CCO/C(C)=N/Oc1cc(OC)cc(OC)c1,-9%,45,22%,-16%,11%
CCN(CC)S(=O)(=O)c1ccc2oc(C(=O)NCc3ccc(F)cc3)c(C)c2c1,13µM*,?,-21%,13µM*,-21%
CCOc1cc(N2CCOCC2)c(OCC)cc1NC(=O)c1oc2ccccc2c1C,?,-6,4%,-14%,0%
CC(C)=CCC/C(C)=C/CNC(=O)C[C@H]1C[C@H](C(=O)N2CCCCC2)[C@@]2(C)c3[nH]c4cc(-c5ccco5)ccc4c3CCN2C1=O,21µM*,-67*,?,?,?
